# From PubChem
# Hits are enriched below; roughly 1.5% of the tested compounds scored in any of these assays.
# TMEM16A act = activates or potentiates the mouse TMEM16A chloride channel | AID 623877 | B-score at 10 µM | HEK293 TMEM16A/YFP-H148Q/I152L, iodide quench fluorescence; hits give low values | Q8BHY3 | 0.3% of 340,000 active;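 active means fluorescence-ratio B-score plate-corrected deviation score at least 3 library SD below zero, with starting fluorescence score within 5 deviations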;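 further: channel opened by trigger with iodide after compound preincubation; score built on the fluorescence ratio of max minus min over baseline; more negative score means more quench and so TMEM16A activation or potentiation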
# DAGLB inh = blocks human DAGLB lipase activity | Q8NCG7 | HEK293T DAGLB membrane lysate, EnzChek fluorogenic substrate | inhibition, % at 5.17 µM | 0.059% of 340,000 active | AID 504411; in the data active means inhibition above about 34%;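 further: 0% = enzyme with vehicle and 100% = wells lacking enzyme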
# ANO1 block = blocks the mouse calcium-activated chloride channel TMEM16A; AID 588511; 1.2% of 310,000 active; HEK293 TMEM16A/YFP iodide influx fluorescence, ionomycin; normalized B-score (activity score, 25-100; higher = stronger inhibition) at 10 µM; Q8BHY3;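 active means ratio plate-corrected score three or more library SD toward inhibition, starting fluorescence score within five deviations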;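 further: score derived from kinetic fluorescence span divided by baseline fluorescence per well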
# iPSC survival up = enhancers of human iPSC single-cell survival; hiPSC single-cell survival, ATPlite luminescence; 100% = ROCK inhibitor wells, 0% = DMSO; survival enhancement, % at 20 µM; 0.044% of 360,000 active; in the data active means survival enhancement above about 18%;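 further: cells exposed to compounds for 16 hours before the ATP read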
# ABCB6 inh MLPCN = human ABCB6 transporter inhibition | Q9NP58 | K562-ABCB6 porphyrin accumulation, flow cytometry, 1 h; hits give low values | fluorescence ratio to DMSO, % at 10 µM | 0.19% of 360,000 active;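 active means fluorescence ratio to DMSO below 75%, the collection mean minus 3 SD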;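 further: signal is porphyrin accumulated inside mitochondria; 100% equals median channel fluorescence of DMSO control wells; lower ratio means ABCB6 inhibition with less porphyrin fluorescence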
# Target sequence (Q9NP58 whole entry, looked up): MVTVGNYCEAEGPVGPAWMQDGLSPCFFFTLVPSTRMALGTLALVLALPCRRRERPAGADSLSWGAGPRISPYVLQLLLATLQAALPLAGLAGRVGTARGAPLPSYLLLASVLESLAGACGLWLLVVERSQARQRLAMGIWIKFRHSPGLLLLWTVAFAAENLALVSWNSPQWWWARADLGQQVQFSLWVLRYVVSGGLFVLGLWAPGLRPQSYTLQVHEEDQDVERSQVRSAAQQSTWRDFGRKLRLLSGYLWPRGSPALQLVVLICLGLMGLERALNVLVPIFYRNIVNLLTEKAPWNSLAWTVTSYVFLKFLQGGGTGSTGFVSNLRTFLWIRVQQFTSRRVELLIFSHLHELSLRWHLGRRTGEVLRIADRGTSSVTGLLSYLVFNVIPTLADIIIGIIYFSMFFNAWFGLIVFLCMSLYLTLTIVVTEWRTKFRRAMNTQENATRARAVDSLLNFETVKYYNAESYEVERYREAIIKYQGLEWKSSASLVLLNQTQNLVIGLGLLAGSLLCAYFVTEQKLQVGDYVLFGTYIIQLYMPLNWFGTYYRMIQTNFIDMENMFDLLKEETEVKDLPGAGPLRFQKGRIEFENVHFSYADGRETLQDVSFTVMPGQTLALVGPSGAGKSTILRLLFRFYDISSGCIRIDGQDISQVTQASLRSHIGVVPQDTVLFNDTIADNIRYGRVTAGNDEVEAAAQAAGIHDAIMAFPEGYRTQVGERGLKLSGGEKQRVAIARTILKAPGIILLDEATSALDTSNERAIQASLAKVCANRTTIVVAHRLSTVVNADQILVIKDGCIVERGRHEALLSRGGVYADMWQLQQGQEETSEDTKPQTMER
# Numbers without * were called inactive; i = inactive; · = no result shown; ! = not active in a repeat.
SMILES,TMEM16A act,DAGLB inh,ANO1 block,iPSC survival up,ABCB6 inh MLPCN
O=[N+]([O-])c1ccc(NC(=S)NCCc2ccccc2)cc1,i,-4.9,100*,-1.3,97.0
COc1ccc(OC)c2sc(N(CCN(C)C)C(=O)/C=C/c3cccs3)nc12,-31.6*,-3.4,i,-0.6,93.0
Cc1ccc(Oc2ccc(S(=O)(=O)N3CCOCC3)cc2C(N)=O)cc1C,i,-1.2,i,-0.4,94.0
Cc1c(C(=O)N2CCCCC2)c(S(=O)(=O)N2c3ccccc3CC2C)c(C)n1C (stereo unspecified),i,0.9,i,-0.6,100.0
CCc1cccc(NC(=O)C2CCCN(S(=O)(=O)c3cccs3)C2)c1 (stereo unspecified),i,-2.3,i,0.0,94.0
COC(=O)c1sc(N2C(=O)C(O)=C(C(=O)c3ccc(C)o3)C2c2ccc(F)cc2)nc1C (stereo unspecified),i,4.4,i,-0.2,106.0
CN(C)S(=O)(=O)c1ccc(S(=O)(=O)N(Cc2ccco2)Cc2ccccc2Cl)cc1,-19.4*,-1.2,i,-0.6,93.0
CCN(CC)c1ccc(/C=C2\SC(N)=NC2=O)cc1,i,-6.4,i,0.0,140.0
O=C(N/N=C/c1cc([N+](=O)[O-])ccc1N1CCCCCC1)c1ccccn1,i,2.4,i,-2.5,97.0
CCOC(=O)N1CCN(c2cc(NCCC(=O)O)c3c4c(onc24)-c2ccccc2C3=O)CC1,-11.6*,19.3,i,-1.1,97.0
CCCNC(=O)C1(C)CCN(C(=O)COc2ccc(Cl)cc2Cl)C1 (stereo unspecified),·,·,·,-2.0,105.0
NC1(N)OC(CN2C(=O)c3ccccc3C2=O)CS1 (stereo unspecified),i,-0.5,100*,-1.0,99.0
O=C(Nc1ccc(S(=O)(=O)N2CCCC2)cc1)c1ccc(CN2CCc3ccccc3C2)cc1,i,-2.2,i,0.1,95.0
COc1cccc(COC(=O)C2CCN(S(=O)(=O)c3ccc(C)cc3)CC2)c1OC,i,-2.8,i,-0.3,97.0
Nc1nc(Cl)cc(NCCc2ccc(O)cc2)n1,i,-0.4,i,0.6,98.0
COc1cc(OC)cc(C(=O)NC(=S)NNC(=O)[C@H]2C[C@@H]2c2ccccc2)c1,i,1.4,100*,-0.5,103.0
COc1ccc(-n2ccc(-c3nn(-c4cccc(C(F)(F)F)c4)ccc3=O)n2)cc1,-43.1*,-1.5,i,-0.5,107.0
CN(C)C(=O)c1ccc(SC(=S)NCc2ccccc2)cc1,·,·,·,-1.0,98.0
COc1cc(COC(=O)c2cnc(C)cn2)c(OC)cc1Br,i,-2.6,i,-0.3,100.0
CCOc1ccccc1NC(=O)C(OC(=O)c1ccc(CC)cc1)c1ccccc1 (stereo unspecified),i,-9.5,i,-1.4,94.0
CC(C)C12CN3CC(C(C)C)(CN(C1)C3c1ccccc1O)C2=O (stereo unspecified),i,-8.0,i,21.3*,88.0
CCCS(=O)(=O)NC(=O)C1(C)CCN(C(=O)c2cc(OC)c(OC)c(OC)c2)C1 (stereo unspecified),·,·,·,-0.7,100.0
COc1ccc(C)cc1NC(=O)C(c1ccccc1)N1CCN(CC(=O)NC2CC2)CC1 (stereo unspecified),i,-3.1,·,0.1,100.0
Cc1ccc(NC(=O)C(NC2CCCc3ccccc32)c2ccccc2)c([N+](=O)[O-])c1 (stereo unspecified),-5.78*,-14.3,i,0.7,111.0
O=C(O)c1[nH]c2ccccc2c1NS(=O)(=O)c1ccc(F)cc1,-48.9*,0.5,i,-0.1,98.0
SMILES,TMEM16A act,DAGLB inh,ANO1 block,iPSC survival up,ABCB6 inh MLPCN
O=S(=O)(NCC1(N2CCOCC2)CCCCC1)c1ccc(F)c(F)c1F,i,-1.9,i,-0.4,95.0
C=CCn1c(=S)[nH]c2nc3c(cc2c1=O)CCCC3,i,-1.9,i,-1.3,70.0*
Cc1nnc(Nc2ccc(S(N)(=O)=O)cc2)c2ccccc12,i,-1.2,i,-0.4,104.0
O=C1N(c2ccccc2)CCN1c1ccccc1,i,0.3,i,-0.5,95.0
CCOC(=O)/C(C#N)=C/c1c(OCC)n(CC)c2ccccc12,i,-8.4,100*,-0.6,99.0
Oc1cccc(Nc2nc(NCC3CCCO3)c3ccccc3n2)c1 (stereo unspecified),·,0.4,i,-2.1,101.0
O=C(c1ccncc1)N1CCN(S(=O)(=O)c2ccccc2F)CC1,i,1.4,·,-3.2,99.0
CCOC(=O)Cc1nn(Cc2nc(-c3ccc(C)cc3)cs2)c(=O)c2ccccc12,i,-4.9,25*,-0.4,99.0
COc1ccc(CN(C)C(=O)CNC(=O)c2sc3ccccc3c2Cl)c(OC)c1,·,-4.2,·,-2.3,89.0
O=C1NC[C@H](Cc2ccccc2)N(CC2CCN(CCCC3CCCC3)CC2)C1=O,·,-1.4,·,-1.1,108.0
CC1=C(C(=O)NC(C)C)C2(CCC(C)CC2)OC1=O (stereo unspecified),i,0.1,25*,1.6,96.0
CC(=O)/C(C#N)=C1\NC(=O)C(Cc2ccc(C)c(C)c2)S1 (stereo unspecified),i,13.5,25*,-1.4,95.0
CSc1nnc(N2C(=O)C(O)=C(C(=O)c3ccco3)C2c2ccccc2)s1 (stereo unspecified),-6.56*,-3.1,i,-0.6,107.0
CC(C)(C)OC(=O)NCCCCCc1nnc(SCc2cccc(F)c2)o1,i,-4.1,25*,-0.5,94.0
Clc1ccc(-c2ccnc(Oc3ccc4ccccc4c3)n2)cc1,i,-1.8,i,-1.8,98.0
CC(=O)c1ccc(NC(=O)C2CC2c2ccccc2)cc1 (stereo unspecified),i,0.1,i,-0.2,95.0
COC(=O)C1=C(C)OC(N)=C(C#N)C1c1ccco1 (stereo unspecified),i,-1.4,i,0.1,97.0
CCC(C)[C@H]1CNCCN1CCc1cccc2ccccc12 (stereo partly specified),i,-0.6,100*,-4.2,91.0
O=C(N/N=C/c1cc([N+](=O)[O-])cc(Br)c1O)C12CC3CCC(CC(C3)C1)C2,i,-1.1,100*,-0.6,93.0
COC(=O)c1cc(Br)ccc1N(Cc1cc(OC)cc(OC)c1)S(C)(=O)=O,i,-4.8,·,-0.9,103.0
Cc1ccc(NC(=O)/C(=C\c2ccc([N+](=O)[O-])cc2)NC(=O)c2ccccc2)cc1,i,-0.8,i,58.4*,88.0
